Our source for the growth values is PubChem BioAssay (NCI).

Each structure is given as a SMILES string. Compounds without any hit were thinned out: in the full panel of roughly 83,000, 20% have a hit.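 Step 1: grow cells in 96-well plates. Step 2: add test compound at a single concentration. Step 3: incubate 48 h. Step 4: record percent growth.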 Unmarked numbers belong to inactive results. Calls of active or inactive are those of the source. How the source made its calls: active means growth percent below 10; inactive means the rest.

Some test systems named below: SK-MEL-2 melanoma; SN12C renal; UO-31 renal; TK-10 renal; ACHN renal; CAKI-1 renal; A498 renal; CCRF-CEM leukemia; MOLT-4 leukemia; EKVX NSCLC.
What all share (assay): NCI-60 one-dose screen, 48 h (100 = growth as untreated, 0 = no growth, -100 = all killed)
Holding throughout (conditions): 10 µM unless noted

Turning to `CCC1CCc2nc3sc(C(=O)Nc4cccc(F)c4)c(N)c3cc2C1` (configuration not stated), the growth is 63.3% in the assay with SK-MEL-2 melanoma; 94.4% in the assay with SN12C renal; 67.2% in the assay on UO-31 renal; 77% in the assay on TK-10 renal; 67.9% in the assay with ACHN renal; 57.9% with CAKI-1 renal. In addition, the growth with A498 renal was 50.5%; with CCRF-CEM leukemia it was 47.9%; in the assay on MOLT-4 leukemia it was 37.5%.
Regarding `CCCCCCCCCCCCCC(=S)NCCCC[C@H](NC(=O)OCc1ccccc1)C(=O)Nc1ccccc1`, the growth with SK-MEL-2 melanoma is 40.5%; with SN12C renal it was 27.3%; with UO-31 renal it was 28.6%; with TK-10 renal, 44.2%; in the assay on ACHN renal, 24.6%; with CAKI-1 renal, 34.5%. In addition, the growth with A498 renal was 55.4%; with CCRF-CEM leukemia, 27.3%; in the assay with MOLT-4 leukemia, 21.6%.
As to `CC(C)N1CCN(c2ccncc2S(=O)(=O)N2CCN(C)CC2)CC1`, the growth in the assay on SK-MEL-2 melanoma was 107%; with SN12C renal it was 98.4%; in the assay on UO-31 renal it was 87.3%; with TK-10 renal, 101%; in the assay on ACHN renal it was 101%; in the assay on CAKI-1 renal, 98.5%. The results for the growth in the assay on A498 renal, in the assay with CCRF-CEM leukemia and with MOLT-4 leukemia were 107%, 98.4% and 104%, respectively.
With `N#Cc1c(N)c(C(=O)c2ccc3c(c2)OCCO3)n2c1CCCC2`, the growth in the assay with SK-MEL-2 melanoma is 6.49% (active); with SN12C renal, 42.7%; with UO-31 renal it was 34.4%; with TK-10 renal, 39.9%; with ACHN renal it was 39%; in the assay on CAKI-1 renal it was 4.26% (active). Besides, the growth was 38.8% in the assay on A498 renal, 30.5% in the assay on CCRF-CEM leukemia and 12.3% with MOLT-4 leukemia.
As for `CC1=C(C(=O)Nc2ccc(F)cc2)C(c2ccc(C)cc2)C2=C(CC(C)(C)CC2=O)N1` (configuration not stated), the growth with SK-MEL-2 melanoma is 110%; with SN12C renal it was 97%; in the assay with UO-31 renal it was 63.2%; in the assay with TK-10 renal it was 109%; in the assay with ACHN renal it was 94.7%; in the assay on CAKI-1 renal, 69.6%. For the same compound, the values for the growth in the assay on A498 renal, in the assay with CCRF-CEM leukemia and in the assay on MOLT-4 leukemia were 63.7%, 82.8% and 85%, respectively.
As to `COc1ccc(C(=O)c2c(N)nc3n2CCCC3)cc1OC`, the growth in the assay with SK-MEL-2 melanoma was 103%; with SN12C renal it was 109%; in the assay on UO-31 renal, 84.3%; in the assay on TK-10 renal, 92.8%; in the assay on ACHN renal it was 107%; in the assay on CAKI-1 renal it was 93.9%. Moreover, the growth in the assay on A498 renal is 98.6%; in the assay with CCRF-CEM leukemia, 99.8%; in the assay on MOLT-4 leukemia it was 84.1%.
On to `C=CCn1c(SCC(=O)Nc2ccc(/C(C)=N\O)cc2)nnc1-c1cc(-c2ccccc2)nc2ccccc12`, for which the growth in the assay on SK-MEL-2 melanoma is 72.1%; in the assay with EKVX NSCLC it was 55%; in the assay on SN12C renal, 69.3%; in the assay with TK-10 renal, 74.5%; in the assay with ACHN renal, 38.4%; in the assay with CCRF-CEM leukemia, 18.2%. Also, the growth in the assay with MOLT-4 leukemia is 3.61% (active).
For `O=C(/C=C/c1ccccc1)C(Br)C(Br)c1ccccc1` (configuration not stated), the growth in the assay on SK-MEL-2 melanoma is 40.9%; in the assay on SN12C renal it was 41.4%; in the assay on UO-31 renal, -88.1% (active); in the assay with TK-10 renal, -31.1% (active); in the assay with ACHN renal, -65.9% (active); with CAKI-1 renal, -44.4% (active). Moreover, the figures for the growth in the assay on A498 renal, in the assay on CCRF-CEM leukemia and in the assay on MOLT-4 leukemia were 85.1%, -41.4% (active) and -25% (active), respectively.
Regarding `O=S(=O)(NCC[C@@H]1C[C@H]1c1ccc2ccccc2c1)c1ccc(C(F)(F)F)cc1`, the growth was 104% in the assay on SK-MEL-2 melanoma; 91.1% with EKVX NSCLC; 92.9% in the assay with SN12C renal; 100% in the assay on TK-10 renal; 79.4% with CAKI-1 renal; 94.2% with A498 renal. In addition, the figures for the growth with CCRF-CEM leukemia and in the assay on MOLT-4 leukemia were 85% and 84.3%, respectively.
As for `CNCCCNc1ccnc2cc(Cl)ccc12`, the growth is -64.5% (active) in the assay on SK-MEL-2 melanoma; 2.75% (active) in the assay with SN12C renal; -34.4% (active) in the assay with UO-31 renal; -11.4% (active) in the assay with TK-10 renal; -31.6% (active) in the assay with ACHN renal; -29.7% (active) in the assay with CAKI-1 renal. Besides, the results for the growth with A498 renal, with CCRF-CEM leukemia and with MOLT-4 leukemia were -78.2% (active), -17.1% (active) and 2.58% (active), respectively.
For the compound `O=c1c2sc3ccccc3c2nnn1-c1ccc(F)c(Cl)c1`, the growth in the assay on SK-MEL-2 melanoma was 75.4%; with SN12C renal, 70.2%; with UO-31 renal, 18.1%; in the assay with TK-10 renal, 29%; in the assay on ACHN renal, 4.64% (active); in the assay on CAKI-1 renal, 35.6%. Also, the growth in the assay with A498 renal was 56.6%; in the assay with CCRF-CEM leukemia, 48.6%; in the assay with MOLT-4 leukemia, 34.3%.
Turning to `CC(=O)c1c(O)c(C)c(O)c2c1OC1=CC(=O)/C(=C(/C)N)C(=O)C12C` (configuration not stated), the growth in the assay with SK-MEL-2 melanoma was 94.8%; in the assay on SN12C renal, 92.8%; in the assay with UO-31 renal it was 77.8%; in the assay on TK-10 renal it was 99.4%; in the assay on ACHN renal, 88.4%; with CAKI-1 renal it was 87.1%. Besides, the figures for the growth with A498 renal, with CCRF-CEM leukemia and with MOLT-4 leukemia were 74.1%, 93.1% and 73.3%, respectively.
As for `CCOC(=O)Nc1ccc2nc(-c3cscn3)[nH]c2c1`, the growth in the assay with SK-MEL-2 melanoma is 32.4%; in the assay on SN12C renal, 51.1%; in the assay with UO-31 renal, 50.9%; with TK-10 renal, 63.2%; in the assay on ACHN renal, 73.9%; in the assay on CAKI-1 renal, 39.3%. Moreover, the growth in the assay on A498 renal was 41.8%; with CCRF-CEM leukemia it was 70.8%; with MOLT-4 leukemia it was 49.9%.
As to `CCc1ccc(Nc2cc(C)c3ccc(O)cc3n2)cc1`, the growth with SK-MEL-2 melanoma is 85%; in the assay on SN12C renal it was 77%; in the assay with UO-31 renal it was 44.1%; in the assay with TK-10 renal, 74.1%; in the assay with ACHN renal it was 73.8%; in the assay with CAKI-1 renal, 53%. Besides, the growth in the assay on A498 renal was 93.7%; in the assay on CCRF-CEM leukemia, 68.9%; with MOLT-4 leukemia it was 62.9%.
Regarding `COc1ccc(-c2nc3ccc(Cc4ccc5nc(-c6ccc(OC)cc6)[nH]c5c4)cc3[nH]2)cc1`, the growth is 41.2% in the assay with SK-MEL-2 melanoma; 42.4% in the assay on SN12C renal; 89.3% in the assay on UO-31 renal; 75.1% in the assay on TK-10 renal; 85.4% in the assay on ACHN renal; 56.3% in the assay with CAKI-1 renal. The values for the growth in the assay with A498 renal, in the assay on CCRF-CEM leukemia and in the assay with MOLT-4 leukemia were 102%, 13.4% and 43.7%, respectively.
